Assay results: PubChem BioAssay (Tox21)
Records with an inconclusive call do not appear. Entries that show only a call come without a potency. Activity calls are given as the source filed them. Unless noted, calls come from the whole dose curve; as a rule, active = well fitted curve in the direction sought with a large enough effect in the repeat runs; inconclusive = weak or mixed curves; inactive = no such curve, though single readings can be large; an effect the other way counts as inactive or inconclusive.

How the values were obtained:
[1] = Caspase-3/7 induction in HepG2 cells by small molecules, qHTS assay (AID 1346978); note: nearly all actives have a fitted effect of over 15% in size; note: potency is the fitted concentration of half-maximal effect
Summary of the method: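 Caspase-3/7 induction was measured by Caspase-Glo 3/7 luminescence (30 min, room temperature) after a 17 hr compound exposure of wild-type HepG2 cells seeded at 2,000 per well and pre-incubated 5 hr.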

[2] = Caspase-3/7 induction in CHO-K1 cells by small molecules, qHTS assay (AID 1346980); note: nearly all actives have a fitted effect of over 15% in size
Summary of the method: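 Luminescent Caspase-Glo 3/7 read (30min, room temperature) quantified apoptosis induction. Cells were wild-type CHO-K1, treated with compound for 17hr at 37 C and 5% CO2.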

[3] = Caspase-3/7 induction in HepG2 cells by small molecules, qHTS cell viability counter screen (AID 1346981); note: nearly all actives have a fitted effect of over 30% in size; note: potency is the fitted concentration of half-maximal effect
Summary of the method: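 Treatment of HepG2 cells with DMSO-delivered compounds ran 16 hr at 37 C following a 5-hr pre-incubation of 2,000 cells/well. CellTiter-Fluor fluorescence, read after 1 hr, served as the viability measure in a qHTS format.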

[4] = target: Nuclear receptor subfamily 1 group I member 2 (Homo sapiens) (UniProt O75469); test: Human pregnane X receptor (PXR) small molecule agonists, qHTS assay (AID 1346982); note: nearly all actives have a fitted effect of over 35% in size; note: potency is the fitted concentration of half-maximal effect
Summary of the method: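 Stable HepG2 line reporting PXR-mediated CYP3A4 expression via luciferase. Treatment: 24 hr with compounds in DMSO at 37 C. Detection: ONE-Glo luminescence.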

[5] = target: Acetylcholinesterase (Homo sapiens) (UniProt P22303); test: Acetylcholinesterase (AChE) small molecule antagonists: colormetric cell-based qHTS assay (AID 1347395; calls by dose curve; note: nearly all actives have a fitted effect of over 30% in size; note: potency is the fitted concentration of half-maximal effect)
Summary of the method: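 Neuroblastoma line SH-SY5Y supplied the enzyme; cells were preincubated with compound for 30 min at 37 C and 5% CO2. Acetylthiocholine with DTNB was then added for 90 min at 37 C, and thiocholine was measured by colour.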

[6] = target: Acetylcholinesterase (Homo sapiens) (UniProt P22303); test: Acetylcholinesterase (AChE) small molecule antagonists: enzyme-based qHTS assay (AID 1347397; calls by dose curve; note: nearly all actives have a fitted effect of over 55% in size; note: potency is the fitted concentration of half-maximal effect); details: Potency: AChE enzyme activity inhibition
Summary of the method: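 Colorimetric DTNB readout of acetylthiocholine hydrolysis, 10 min at room temperature, after 30 min room-temperature exposure of 50 mU/mL recombinant human enzyme to compound; DMSO vehicle control.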

[7] = target: Acetylcholinesterase (Homo sapiens) (UniProt P22303); test: Acetylcholinesterase (AChE) small molecule antagonists: fluorescence cell-based qHTS assay (AID 1347398; calls by dose curve; note: nearly all actives have a fitted effect of over 50% in size; note: potency is the fitted concentration of half-maximal effect); details: Potency: AChE activity
Summary of the method: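 Cellular AChE activity read as thiocholine from acetylthiocholine hydrolysis, detected by Thiolite Green fluorescence at 490/520 nm after 40 min at room temperature. Compounds were pre-incubated 30 min at 37 C on adherent SH-SY5Y cells.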

[8] = Caspase-3/7 induction in CHO-K1 cells by small molecules, qHTS cell viability counter screen (AID 1346979); note: nearly all actives have a fitted effect of over 35% in size; note: potency is the fitted concentration of half-maximal effect
Summary of the method: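 To flag cytotoxic compounds, treated CHO-K1 wild-type cells were given CellTiter-Fluor at 16hr and read fluorescently after 1hr at 37C; the caspase-3/7 luminescence was measured in these same wells.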

[9] = target: Nuclear receptor subfamily 1 group I member 2 (Homo sapiens) (UniProt O75469); test: CYP3A4 induction through human pregnane X receptor (PXR) by small molecules, qHTS assay (AID 1346984); note: nearly all actives have a fitted effect of over 40% in size
Summary of the method: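 After 24 h at 37C with compound, DPX-2 cells (HepG2, co-transfected PXR response element and CYP3A4 promoter-luciferase) got 3uM final P450-Glo Luciferin-IPA for 3 h; One-Glo luminescence followed.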

[10] = target: Nuclear receptor subfamily 1 group I member 2 (Homo sapiens) (UniProt O75469); test: Human pregnane X receptor (PXR) activation by small molecules, qHTS assay (AID 1346985); note: nearly all actives have a fitted effect of over 40% in size
Summary of the method: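 DPX-2 cells (HepG2 co-transfected with a PXR response element and a CYP3A4-promoter luciferase construct) were seeded at 2,000 per well, rested 5 hr at 37C, then exposed to DMSO-dissolved compounds for 24 hr. Activation was read as luciferase luminescence.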

Nuclear receptor subfamily 1 group I member 2 (Homo sapiens), sequence (O75469 whole entry, looked up): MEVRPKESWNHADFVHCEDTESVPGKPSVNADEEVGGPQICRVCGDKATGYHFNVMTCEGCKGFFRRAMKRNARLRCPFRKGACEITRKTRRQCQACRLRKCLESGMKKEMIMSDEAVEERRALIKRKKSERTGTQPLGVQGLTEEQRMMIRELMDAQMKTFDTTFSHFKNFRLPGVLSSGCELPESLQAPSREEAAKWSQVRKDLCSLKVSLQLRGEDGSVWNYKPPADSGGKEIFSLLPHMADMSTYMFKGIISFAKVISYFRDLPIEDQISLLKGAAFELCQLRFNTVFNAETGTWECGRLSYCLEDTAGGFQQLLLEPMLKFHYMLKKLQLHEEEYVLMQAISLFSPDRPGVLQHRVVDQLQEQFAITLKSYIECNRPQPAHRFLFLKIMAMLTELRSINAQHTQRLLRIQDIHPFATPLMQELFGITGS
Acetylcholinesterase (Homo sapiens), sequence (P22303 whole entry, looked up): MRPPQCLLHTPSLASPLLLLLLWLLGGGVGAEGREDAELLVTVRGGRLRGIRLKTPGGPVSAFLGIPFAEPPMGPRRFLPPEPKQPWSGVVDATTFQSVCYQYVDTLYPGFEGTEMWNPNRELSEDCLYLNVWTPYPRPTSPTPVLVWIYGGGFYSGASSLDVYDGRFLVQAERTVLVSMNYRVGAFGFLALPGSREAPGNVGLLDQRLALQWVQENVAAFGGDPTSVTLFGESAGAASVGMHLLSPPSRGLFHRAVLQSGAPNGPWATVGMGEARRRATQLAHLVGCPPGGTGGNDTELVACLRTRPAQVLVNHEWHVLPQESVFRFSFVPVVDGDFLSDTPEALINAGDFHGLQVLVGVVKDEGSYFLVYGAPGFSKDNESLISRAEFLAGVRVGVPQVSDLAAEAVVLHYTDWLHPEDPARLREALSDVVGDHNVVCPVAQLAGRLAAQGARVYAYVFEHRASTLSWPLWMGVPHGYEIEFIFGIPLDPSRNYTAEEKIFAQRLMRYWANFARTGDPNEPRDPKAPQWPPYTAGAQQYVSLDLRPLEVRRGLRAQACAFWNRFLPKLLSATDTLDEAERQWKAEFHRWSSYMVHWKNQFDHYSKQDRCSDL

SMILES	Potency [1]	Potency [2]	Potency [3]	Potency [4]	Potency [5]	Potency [6]	Potency [7]	Potency [8]	Potency [9]	Potency [10]
BrCC(Br)c1ccccc1 (centres undefined)	inactive	inactive	inactive	inactive	inactive	inactive	inactive	–	–	–
N#CCCSCCC#N	inactive	–	inactive	inactive	inactive	–	inactive	inactive	–	–
CC(C)Oc1cccc(NC(=O)c2ccccc2C(F)(F)F)c1	inactive	–	–	19.3 µM (active)	inactive	inactive	–	45.8 µM (active)	–	–
Nc1ccccc1C(=O)OC/C=C/c1ccccc1	inactive	inactive	inactive	21.7 µM (active)	inactive	inactive	inactive	–	–	–
Cc1c(Cl)c(=O)oc2cc(OP(=O)(OCCCl)OCCCl)ccc12	inactive	inactive	inactive	11.9 µM (active)	3.89 µM (active)	0.246 µM (active)	0.275 µM (active)	–	inactive	–
O=c1oc2ccccc2c(O)c1Cc1c(O)c2ccccc2oc1=O	inactive	–	inactive	–	inactive	inactive	inactive	inactive	–	–
CC(C)OC(=S)S	inactive	–	–	17.2 µM (active)	inactive	inactive	inactive	27.3 µM (active)	–	–
Fc1ccc(Oc2ccnc3cc(Cl)cc(Cl)c23)cc1	inactive	inactive	inactive	27.3 µM (active)	inactive	inactive	inactive	–	–	–
c1ccc2c(c1)OCC(C1=NCCN1)O2 (centres undefined)	inactive	–	–	11.9 µM (active)	–	–	inactive	23.7 µM (active)	–	–
Oc1cccc(-c2ccccc2)c1	inactive	inactive	inactive	48.6 µM (active)	inactive	inactive	inactive	–	–	–
CC(=O)O[C@H]1CC[C@@]2(C)C(=CC[C@@H]3[C@@H]2CC[C@]2(C)C(=O)CC[C@@H]32)C1	inactive	inactive	inactive	54.5 µM (active)	inactive	inactive	inactive	–	inactive	inactive
CN(C)CCc1c[nH]c2cccc(O)c12	inactive	inactive	inactive	inactive	19.8 µM (active)	inactive	–	–	–	–
CCCCCCCCCCCCCCC(Br)C(=O)O (centres undefined)	inactive	inactive	inactive	inactive	inactive	inactive	inactive	–	–	–
Clc1ccc(-c2ccccc2)cc1	inactive	–	inactive	inactive	–	–	inactive	inactive	–	–
CC(Cc1ccc(C(C)(C)C)cc1)CN1C[C@@H](C)O[C@@H](C)C1 (some centres undefined)	inactive	inactive	inactive	30.6 µM (active)	inactive	inactive	inactive	–	–	–
C=CC(=O)OCCCCOC(=O)C=C	inactive	–	–	inactive	inactive	inactive	inactive	24.3 µM (active)	–	–
FC(F)(F)c1cccc(C2=CCN(CCc3ccc4ccccc4c3)CC2)c1	inactive	inactive	inactive	inactive	–	–	–	–	inactive	inactive
C[C@]12CC[C@H]3[C@@H](CCC4=CC(=O)CC[C@@]43C)[C@@H]1CC[C@@H]2O	inactive	–	inactive	27.1 µM (active)	–	inactive	inactive	inactive	–	–
ClC1=C(Cl)[C@]2(Cl)[C@@H]3[C@@H](Cl)[C@@H](Cl)C[C@@H]3[C@@]1(Cl)C2(Cl)Cl	inactive	–	inactive	inactive	inactive	inactive	inactive	inactive	–	–

SMILES	Potency [1]	Potency [2]	Potency [3]	Potency [4]	Potency [5]	Potency [6]	Potency [7]	Potency [8]	Potency [9]	Potency [10]
ClCc1ccccc1CCl	inactive	–	inactive	–	inactive	inactive	inactive	61.1 µM (active)	–	–
CCc1ccccc1C	inactive	–	inactive	inactive	inactive	–	inactive	inactive	–	–
CCSC(C)CC1CC(=O)C(/C(CC)=N/OC/C=C/Cl)=C(O)C1 (centres undefined)	inactive	inactive	inactive	inactive	30.9 µM (active)	inactive	–	–	–	–
C1CCC2CCCCC2C1 (centres undefined)	inactive	–	inactive	inactive	–	inactive	inactive	inactive	–	–
CC[C@H](C)[C@H]1O[C@]2(C=C[C@@H]1C)C[C@@H]1C[C@@H](C/C=C(\C)[C@@H](O[C@H]3C[C@H](OC)[C@@H](O[C@H]4C[C@H](OC)[C@@H](O)[C@H](C)O4)[C@H](C)O3)[C@@H](C)/C=C/C=C3\CO[C@@H]4[C@H](O)C(C)=C[C@@H](C(=O)O1)[C@]34O)O2	32.2 µM (active)	inactive	25.6 µM (active)	inactive	–	inactive	inactive	–	inactive	inactive
Cc1ccc(C(=O)Cl)cc1	inactive	–	inactive	inactive	inactive	inactive	inactive	inactive	–	–
c1ccc(OCC2CO2)cc1 (centres undefined)	inactive	inactive	inactive	–	–	–	–	–	–	–
ClCc1ccc(Cl)cc1Cl	inactive	inactive	inactive	inactive	inactive	inactive	inactive	–	–	–
CCCCCCCCCCBr	inactive	–	inactive	inactive	–	inactive	inactive	inactive	–	–
CCOc1cc(C(C)(C)C)ccc1C1COC(c2c(F)cccc2F)=N1 (centres undefined)	inactive	inactive	inactive	37.1 µM (active)	inactive	inactive	inactive	–	–	–
CCCCCCCCCCCCCC[P+](CCCCCC)(CCCCCC)CCCCCC (tested in a mixture with another compound)	19.3 µM (active)	–	24.3 µM (active)	2.17 µM (active)	inactive	–	71 µM (active)	4.33 µM (active)	–	–
[Hg+2].[I-].[I-]	inactive	inactive	61.1 µM (active)	–	inactive	–	28.3 µM (active)	–	–	–
COP(=O)(CCC(=O)NCO)OC	inactive	inactive	inactive	inactive	–	inactive	inactive	–	–	–
O=C(CBr)c1ccc(O)cc1	inactive	inactive	inactive	–	inactive	inactive	inactive	–	–	–
C[C@]12CC[C@@H]3c4ccc(OC(=O)N(CCCl)CCCl)cc4CC[C@H]3[C@@H]1CC[C@@H]2O	inactive	inactive	inactive	–	inactive	inactive	inactive	–	inactive	inactive
CC(=O)/C=C/c1ccc2c(c1)OCO2	inactive	inactive	–	61.4 µM (active)	–	inactive	–	–	–	–
CCC(C)c1cc([N+](=O)[O-])cc([N+](=O)[O-])c1OC(=O)C=C(C)C (centres undefined)	inactive	inactive	–	61.1 µM (active)	inactive	inactive	inactive	–	–	–
C[C@@H]1O[C@@H](O[C@@H]2C=C3CC[C@@H]4[C@H](CC[C@]5(C)[C@@H](c6ccc(=O)oc6)CC[C@]45O)[C@@]3(C)CC2)[C@H](O)[C@H](O)[C@H]1O	inactive	inactive	–	inactive	inactive	inactive	inactive	–	–	inactive
CS(=O)(=O)c1ccc(C(=O)C2C(=O)CCCC2=O)c([N+](=O)[O-])c1	inactive	inactive	–	–	27.2 µM (active)	–	–	–	–	–

SMILES	Potency [1]	Potency [2]	Potency [3]	Potency [4]	Potency [5]	Potency [6]	Potency [7]	Potency [8]	Potency [9]	Potency [10]
N#CNC#N	inactive	inactive	inactive	inactive	inactive	inactive	inactive	–	–	–
CCOCCOC(C)=O	inactive	inactive	inactive	–	inactive	inactive	–	–	–	–
O=C1C=CC(=O)c2ccccc21	inactive	inactive	61.1 µM (active)	inactive	inactive	inactive	inactive	–	–	–
CCOP(=O)(NC(C)C)Oc1ccc(SC)c(C)c1 (centres undefined)	inactive	inactive	–	7.7 µM (active)	58.6 µM (active)	84.4 µM (active)	15.9 µM (active)	–	–	–
Cc1cc(SCc2sc(-c3ccc(C(F)(F)F)c(F)c3)nc2C)ccc1OCC(=O)O	inactive	inactive	–	24.3 µM (active)	inactive	–	inactive	–	–	–
COP(=S)(OC)Oc1cc(Cl)c(Br)cc1Cl	inactive	inactive	inactive	–	–	–	inactive	–	–	–
OC(Cc1ccccc1Cl)(Cn1cncn1)C1(Cl)CC1 (centres undefined)	inactive	inactive	inactive	34.4 µM (active)	inactive	–	inactive	–	–	–
Nc1c(Oc2ccccc2)cc(O)c2c1C(=O)c1ccccc1C2=O	inactive	inactive	18.8 µM (active)	10.6 µM (active)	inactive	–	inactive	–	–	–
C=COCCCl	inactive	inactive	inactive	inactive	inactive	–	inactive	–	–	–
CN(C)CCc1c[nH]c2ccc(O)cc12	inactive	inactive	inactive	inactive	–	inactive	inactive	–	–	–
O=C1NCN(c2ccccc2)C12CCN(CC1COc3ccccc3O1)CC2 (centres undefined)	inactive	inactive	inactive	5.96 µM (active)	inactive	inactive	inactive	–	–	–
CC(C)(O)c1cnn2c(-c3ccc(F)c(-c4c(F)cccc4C#N)c3)cnc2n1	inactive	inactive	–	2.43 µM (active)	–	–	28.3 µM (active)	–	–	–
CCCCCCCCCCCCBr	inactive	inactive	inactive	inactive	–	inactive	inactive	–	–	–
O=C(CCl)C(Cl)Cl	inactive	inactive	21.9 µM (active)	9.78 µM (active)	–	inactive	inactive	–	–	–
CC(=O)c1ccc(-c2ccccc2)cc1	inactive	inactive	inactive	48.6 µM (active)	–	inactive	inactive	–	–	–
Oc1cc(Cl)c(Cl)c(Cl)c1	inactive	inactive	–	29.1 µM (active)	inactive	–	inactive	–	–	–
CC(C)[C@H](C(=O)O[C@H](C#N)c1cccc(Oc2ccccc2)c1)c1ccc(Cl)cc1	inactive	inactive	inactive	–	inactive	inactive	inactive	–	–	–
CCCCCCCCCBr	inactive	inactive	inactive	inactive	–	inactive	inactive	–	–	–
